HP1b binding inh – blocks HP1-beta chromodomain binding to methylated histone tails. AlphaScreen HP1-beta / biotin-H3K9me3 peptide binding. Potency, µM (top dose mostly 114 µM), for the others: top-dose activity change, negative = inhibition, actives largely listed as inhibitors. 390,000 compounds, 0.56% hits. AID 540317; note: nearly all actives have a fitted effect of over 70% in size
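HP1-beta protein (50 nM final) preincubated 30 min at room temperature with biotinylated H3(1-18)K9me3 peptide (50 nM) in PBS pH 7.4, 0.01% Tween-20, then compound added for 30 min. AlphaScreen streptavidin donor/nickel chelate acceptor beads (10 ug/mL final), 30 min dark, luminescence read.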
BAZ2B block – inhibitors of human BAZ2B bromodomain; Q9UIF8; AlphaScreen BAZ2B-H3K14Ac peptide displacement; Potency, µM (highest dose often 114 µM), for the others: at the top dose activity change, negative = inhibition, most hits filed as inhibitors; 360,000 compounds, 4.4% hits; AID 504333; note: % is set by controls: 0 for no effect and ±100 for the full control effect; nearly all actives have a fitted effect of over 60% in size
Target sequence (Q9UIF8 whole entry, looked up): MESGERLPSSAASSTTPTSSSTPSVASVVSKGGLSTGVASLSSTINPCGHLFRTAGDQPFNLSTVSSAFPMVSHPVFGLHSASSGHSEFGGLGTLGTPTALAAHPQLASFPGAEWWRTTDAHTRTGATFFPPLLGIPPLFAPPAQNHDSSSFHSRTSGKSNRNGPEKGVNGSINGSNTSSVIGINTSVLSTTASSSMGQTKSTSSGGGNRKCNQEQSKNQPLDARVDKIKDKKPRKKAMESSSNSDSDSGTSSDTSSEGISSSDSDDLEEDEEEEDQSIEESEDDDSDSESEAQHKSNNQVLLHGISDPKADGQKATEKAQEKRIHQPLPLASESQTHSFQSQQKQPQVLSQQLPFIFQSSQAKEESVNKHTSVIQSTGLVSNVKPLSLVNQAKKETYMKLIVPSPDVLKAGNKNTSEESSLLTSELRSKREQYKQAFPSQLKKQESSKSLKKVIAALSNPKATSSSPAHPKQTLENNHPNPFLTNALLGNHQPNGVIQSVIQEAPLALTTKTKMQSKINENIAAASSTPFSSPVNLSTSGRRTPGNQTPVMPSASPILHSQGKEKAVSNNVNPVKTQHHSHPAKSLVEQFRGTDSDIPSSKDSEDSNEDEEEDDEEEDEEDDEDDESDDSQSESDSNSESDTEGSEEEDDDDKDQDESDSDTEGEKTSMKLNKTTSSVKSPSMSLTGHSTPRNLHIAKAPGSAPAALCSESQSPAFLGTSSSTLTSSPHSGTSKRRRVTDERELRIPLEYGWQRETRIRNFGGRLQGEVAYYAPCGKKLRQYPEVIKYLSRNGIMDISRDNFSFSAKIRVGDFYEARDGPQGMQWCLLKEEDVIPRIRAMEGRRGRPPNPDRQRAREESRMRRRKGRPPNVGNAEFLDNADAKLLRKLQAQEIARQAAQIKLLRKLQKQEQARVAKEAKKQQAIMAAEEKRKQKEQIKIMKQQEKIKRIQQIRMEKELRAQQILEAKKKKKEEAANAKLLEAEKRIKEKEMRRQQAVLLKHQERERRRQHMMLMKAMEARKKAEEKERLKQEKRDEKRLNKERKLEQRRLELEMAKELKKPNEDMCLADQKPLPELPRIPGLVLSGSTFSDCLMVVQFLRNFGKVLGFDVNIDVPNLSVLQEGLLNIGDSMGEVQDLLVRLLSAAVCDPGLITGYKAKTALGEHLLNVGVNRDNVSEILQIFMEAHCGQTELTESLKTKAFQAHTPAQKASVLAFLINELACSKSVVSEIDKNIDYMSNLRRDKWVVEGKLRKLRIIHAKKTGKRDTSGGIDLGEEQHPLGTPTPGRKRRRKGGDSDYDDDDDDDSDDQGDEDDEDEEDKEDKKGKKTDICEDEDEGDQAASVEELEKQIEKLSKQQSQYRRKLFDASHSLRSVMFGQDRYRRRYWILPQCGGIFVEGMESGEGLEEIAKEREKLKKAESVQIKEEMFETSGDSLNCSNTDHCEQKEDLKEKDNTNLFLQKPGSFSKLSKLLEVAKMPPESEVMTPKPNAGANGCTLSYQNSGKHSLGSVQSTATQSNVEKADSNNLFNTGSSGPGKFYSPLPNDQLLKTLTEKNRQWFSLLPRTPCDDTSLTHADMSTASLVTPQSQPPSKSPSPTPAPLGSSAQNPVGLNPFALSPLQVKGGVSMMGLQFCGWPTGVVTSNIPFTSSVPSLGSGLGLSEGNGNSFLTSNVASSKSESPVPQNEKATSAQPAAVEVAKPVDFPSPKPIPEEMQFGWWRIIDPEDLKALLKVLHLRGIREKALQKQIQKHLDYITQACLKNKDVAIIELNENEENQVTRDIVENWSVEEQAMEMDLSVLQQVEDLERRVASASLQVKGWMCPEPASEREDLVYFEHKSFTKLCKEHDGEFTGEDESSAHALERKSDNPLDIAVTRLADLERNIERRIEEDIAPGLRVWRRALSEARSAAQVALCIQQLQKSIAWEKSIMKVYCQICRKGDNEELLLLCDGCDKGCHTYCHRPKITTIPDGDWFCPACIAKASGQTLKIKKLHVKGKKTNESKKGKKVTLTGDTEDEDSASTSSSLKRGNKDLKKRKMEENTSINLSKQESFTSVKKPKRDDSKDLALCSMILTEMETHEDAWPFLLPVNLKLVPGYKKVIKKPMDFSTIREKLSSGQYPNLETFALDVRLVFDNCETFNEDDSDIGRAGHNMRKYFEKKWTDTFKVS
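Multi-concentration screen (max 110 uM) measuring displacement of acetylated histone H3 peptide from BAZ2B by AlphaScreen, using 50 nM protein, 50 nM peptide and 10 ug/mL streptavidin donor plus Ni-chelate acceptor beads.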
G9a inh – G9a (human) methyltransferase inhibition; G9a H3K9 monomethylation, AlphaScreen, 2 h; Q96KQ7; Potency, µM (highest dose often 102 µM), without a hit: at the top dose activity, negative = inhibition, actives largely listed as inhibitors; AID 504332; 350,000 compounds, 8.8% hits; note: % is set by controls: 0 for no effect and ±100 for the full control effect; nearly all actives have a fitted effect of over 75% in size
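AlphaScreen read-out: biotin-H3K9 peptide (500 nM) methylation by 20 nM enzyme with 20 uM SAM, 2 h at room temperature after 15 min compound preincubation; anti-monomethyl H3K9 antibody plus donor/acceptor beads, 10 min dark.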
JMJD2A Tudor – blocks the human JMJD2A Tudor domain | O75164 | AlphaScreen JMJD2A-Tudor / H3K4me3 peptide binding | Potency, µM (top dose mostly 114 µM), for the others: top-dose activity change, negative = inhibition, hits mostly inhibitors | 390,000 compounds, 4.4% hits; note: % is set by controls: 0 for no effect and ±100 for the full control effect; nearly all actives have a fitted effect of over 50% in size
L3MBTL1 inh – L3MBTL1 (human) inhibition | AlphaScreen L3MBTL1–H3K9me1 peptide binding | Potency, µM (highest dose often 57.1 µM), for inactives: at the top dose activity, negative = inhibition, actives largely listed as inhibitors | 230,000 compounds, 0.66% hits | Q9Y468; note: % is set by controls: 0 for no effect and ±100 for the full control effect; nearly all actives have a fitted effect of over 60% in size
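AlphaScreen proximity signal between nickel-chelate acceptor and streptavidin donor beads (final 10 ug/mL) reports binding of 50 nM L3MBTL1 to 75 nM biotin-H3 K9me1 peptide; complex incubated with compounds 30 min at room temperature; cefsulodin titration as control.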
* = called active by the depositor; [ ] = another dose, or the depositor's remark. A selection: hits, their analogues and other compounds. The true share with any hit is near 11%. Calls come from the whole dose curve; as a rule, active = well fitted inhibition curve with a large enough effect; inconclusive = small, poorly fitted or top-dose-only effect; inactive = no such curve, though single readings can be large or run the other way. Potency is the fitted concentration of half-maximal effect.

O=C(CCc1nnc2ccc(NCc3ccco3)nn12)Nc1ccccn1 was read as HP1b binding inh 32%, BAZ2B block 50µM*, G9a inh inconclusive and JMJD2A Tudor 11%.
`COc1ccc2c(CC(=O)Nc3ccc(OC)c(S(=O)(=O)N4CCOCC4)c3)coc2c1` gave HP1b binding inh 2%, BAZ2B block -31%, G9a inh 0%[59 µM], JMJD2A Tudor -23% and L3MBTL1 inh -3%.
CC1(C)CC(=O)C(/C=N/c2ccccn2)=C(O)C1 was read as HP1b binding inh 24%, BAZ2B block -33%, G9a inh inconclusive, JMJD2A Tudor -2% and L3MBTL1 inh 9%.
`COC(=O)c1nn(-c2ccc(OC)cc2)c(=O)c2c(N)sc(C)c12` gave HP1b binding inh inconclusive, BAZ2B block inconclusive, G9a inh 10µM*, JMJD2A Tudor inconclusive and L3MBTL1 inh -16%.
Screening O=C(NNC(=S)Nc1ccccc1)c1cc(Br)ccc1Cl returned HP1b binding inh 3%, BAZ2B block -21%, G9a inh 40µM* and JMJD2A Tudor -24%.
Cc1nn(Cc2n[nH]c(=S)n2Cc2ccccc2)c(C)c1Cl was read as HP1b binding inh 16%, BAZ2B block -22%, G9a inh 2.5µM*, JMJD2A Tudor inconclusive and L3MBTL1 inh -2%.
`CCc1nn(CC(=O)N(CC)Cc2ccccc2)c(=O)c2cc3occc3n12` gave HP1b binding inh 10%, BAZ2B block -13%, G9a inh -5%[59 µM] and JMJD2A Tudor -19%.
COc1cccc(C2C(C#N)=C(N)Oc3c2oc(CO)cc3=O)c1OC (stereo not given) was read as HP1b binding inh -6%, BAZ2B block -1%, G9a inh inconclusive, JMJD2A Tudor 18µM* and L3MBTL1 inh 11%.
`COc1ccc(C)cc1Nc1n[n+](-c2ccccc2)c(-c2c(Cl)cccc2Cl)s1` gave HP1b binding inh inconclusive, BAZ2B block 16µM*, G9a inh 40µM*, JMJD2A Tudor 50µM* and L3MBTL1 inh inconclusive.
Screening COc1cccc(C(=O)N2CCCCC2CCN2CCCCC2)c1 (stereo not given) returned HP1b binding inh 43%, BAZ2B block 0%, G9a inh 0%[59 µM] and JMJD2A Tudor 1%.
`CN(C)CC(C)(C)CNC(=S)Nc1ccc(S(=O)(=O)N2CCOCC2)cc1` gave HP1b binding inh 16%, BAZ2B block -3%, G9a inh 10%, JMJD2A Tudor -3% and L3MBTL1 inh 0%.
`O=C(Nc1nnc(C2CC2)s1)C1COc2ccccc2O1` (stereo not given) gave HP1b binding inh 19%, BAZ2B block -3%, G9a inh -10% and JMJD2A Tudor -7%.
`Nc1nc(NCc2ccco2)nc(NC2CCCCC2)c1[N+](=O)[O-]` gave HP1b binding inh 0%, BAZ2B block 2%, G9a inh 0%, JMJD2A Tudor -3% and L3MBTL1 inh -3%.
For O=C(COC(=O)c1ccc2ccccc2n1)Nc1ncc(C(F)(F)F)cc1Cl the results were HP1b binding inh 30%, BAZ2B block -1%, G9a inh 45µM* and JMJD2A Tudor -10%.
CCOC(=O)CC1C(=O)NCCN1S(=O)(=O)c1cccc(C(F)(F)F)c1 (stereo not given) was read as HP1b binding inh 14%, BAZ2B block -8%, G9a inh 69% and JMJD2A Tudor -13%.
CN1C(=O)/C(=C\C=C2/CCCN2C)N(C)C1=S was read as HP1b binding inh 2%, BAZ2B block -35%, G9a inh 18µM* and JMJD2A Tudor -26%.
`Cc1ccc(-c2cnc(NCc3cc4c(cc3[N+](=O)[O-])OCO4)n2C)cc1C` gave HP1b binding inh inconclusive, BAZ2B block -14%, G9a inh 0%, JMJD2A Tudor 32µM* and L3MBTL1 inh -8%.
O=[N+]([O-])c1ccc(N2CCN(c3ccc(F)cc3)CC2)cc1 was read as HP1b binding inh -5%, BAZ2B block -8%, G9a inh -2% and JMJD2A Tudor -16%.
`NC(=O)N/N=C/c1ccc(OCc2cccc(Cl)c2)cc1` gave HP1b binding inh 20%, BAZ2B block -14%, G9a inh -5%, JMJD2A Tudor 11% and L3MBTL1 inh 6%.
O=C(/C=C/c1cccs1)N1CCN(c2ccc(O)cc2)CC1 was read as HP1b binding inh inconclusive, BAZ2B block -37%, G9a inh 7.9µM* and JMJD2A Tudor inconclusive.
For O=C(NNc1ccccc1C(F)(F)F)c1sccc1Br the results were HP1b binding inh 52%, BAZ2B block -12%, G9a inh 18µM*, JMJD2A Tudor -13% and L3MBTL1 inh 2%.
For Cc1ccc(/C=N\NC(=O)c2cncc(Br)c2)o1 the results were HP1b binding inh 29%, BAZ2B block -4%, G9a inh 50µM*, JMJD2A Tudor -14% and L3MBTL1 inh 14%.
`Cc1ccc(N(Cc2cccs2)C(=O)c2ccc(OC(C)C)cc2)cc1` gave HP1b binding inh 79%, BAZ2B block 18%, G9a inh 65%[59 µM] and JMJD2A Tudor 48%.
`Cc1nnc(NC(=O)c2cc(-c3ccco3)nc3ccccc23)s1` gave BAZ2B block 40µM*, G9a inh 40µM* and L3MBTL1 inh 6.3µM*.
`CCc1c(C)sc2c1CCN(Cc1cccc(OC)c1)C2c1ccccc1` (stereo not given) gave HP1b binding inh -6%, BAZ2B block -36%, G9a inh -4%[12.7 µM] and JMJD2A Tudor -33%.
For Nc1ccc(-n2nncc2-c2ccc(Cl)cc2)cc1 the results were HP1b binding inh -4%, BAZ2B block -7%, G9a inh 7.1µM* and JMJD2A Tudor inconclusive.
`COC(=O)CCN1CCC2CC1c1cc(Cl)ccc12` (stereo not given) gave HP1b binding inh 29% and JMJD2A Tudor -8%.
For O=C(c1ccccc1)c1ccc(OCC(O)CN2CCCCC2)cc1 (stereo not given) the results were HP1b binding inh 32%, BAZ2B block 13%, G9a inh 11%[59 µM], JMJD2A Tudor 4% and L3MBTL1 inh -3%.
CCCc1cc(C(=O)Nc2sc3c(c2C(=O)OCC)CCCC3)no1 was read as HP1b binding inh 17%, BAZ2B block 0%, G9a inh -5%[59 µM], JMJD2A Tudor 1% and L3MBTL1 inh inconclusive.
`O=C(c1ccco1)N1CCN(C(=O)c2ccc(-c3cccc(C(F)(F)F)c3)o2)CC1` gave HP1b binding inh 5%, BAZ2B block inconclusive, G9a inh 7%[0.501 µM], JMJD2A Tudor -24% and L3MBTL1 inh 2%.
Cc1ccc(C)c(C2=NNC(=NCc3ccccc3)SC2)c1 was read as HP1b binding inh -2%, BAZ2B block -33%, G9a inh 35µM* and JMJD2A Tudor -34%.
